Calls of active or inactive are those of the source. How the source made its calls: active means hit-call score of the fitted dose curve at least 0.9, where 1 is the maximum; inactive means score below 0.9.

A short description of test [1]: ATG_CRE_CIS: Attagene CIS-FACTORIAL HepG2 Assay for human cAMP Responsive Element (CRE) binding protein 3 (AID 2282926). The settings on record: HepG2 CRE cis-reporter, Attagene multiplexed mRNA; actives raise or lower the signal. In outline: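 Assay format: transient reporter transfection of HepG2, 24 h treatment, total RNA isolation with DNase I step. Reporter abundance read by fluorescence after PCR and capillary separation; DMSO-normalised gain or loss fitting.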

The target of test [2] is CCAAT/enhancer-binding protein beta (Homo sapiens) (UniProt P17676). The test is described as follows: ATG_C_EBP_CIS: Attagene CIS-FACTORIAL HepG2 Assay for human CCAAT/Enhancer Binding Protein (C/EBP) beta (AID 2282927). The settings on record: HepG2 Attagene cis-factorial transcription factor reporter; actives raise or lower the signal. Put shortly: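 Transiently transfected HepG2 (MRTU library, endogenous TF-driven promoters); 24 h dosing; total RNA → oligo(dT) RT → PCR → 6-FAM primer extension → HpaI digest → CE; fit bidirectionally vs DMSO.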
CCAAT/enhancer-binding protein beta (Homo sapiens), sequence (P17676 whole entry, looked up): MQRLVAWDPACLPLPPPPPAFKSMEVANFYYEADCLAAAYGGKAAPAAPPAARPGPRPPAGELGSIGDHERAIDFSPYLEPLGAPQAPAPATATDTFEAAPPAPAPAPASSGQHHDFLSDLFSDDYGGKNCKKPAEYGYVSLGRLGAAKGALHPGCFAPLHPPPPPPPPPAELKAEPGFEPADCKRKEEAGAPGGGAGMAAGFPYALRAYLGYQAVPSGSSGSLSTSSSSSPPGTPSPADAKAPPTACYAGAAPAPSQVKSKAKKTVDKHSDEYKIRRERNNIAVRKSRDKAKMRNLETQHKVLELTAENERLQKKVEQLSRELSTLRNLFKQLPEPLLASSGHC

Test [3] in a line: ATG_CMV_CIS: Attagene CIS-FACTORIAL HepG2 Assay for human CMV (Internal Marker) (AID 2282928).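 Further: endpoint acts as a background internal control marker rather than a target.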 Conditions: HepG2 CMV promoter reporter, transcription factor profiling; actives raise or lower the signal. In outline: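 Readout: fluorescent reporter cDNA fragments separated by capillary electrophoresis after RT-PCR and HpaI cut. Cells: HepG2 carrying transfected cis-promoter reporter constructs, dosed 24 h. Endpoint serves as background internal-marker control, fit bidirectionally versus DMSO.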

Test [4] is described as follows: ATG_DR4_LXR_CIS: Attagene CIS-FACTORIAL HepG2 Assay for human Liver X Receptor (LXR), DR4 submotif (AID 2282929). Conditions: HepG2 Attagene DR4 cis-reporter, mRNA transcription; actives raise or lower the signal. In outline:
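Fluorescence intensity of labelled reporter cDNA fragments, separated by capillary electrophoresis, gives the signal. HepG2 cells bearing cis-regulated reporter constructs were treated 24 h; activity fitted bidirectionally relative to DMSO negative control.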

The target in test [5] is Aryl hydrocarbon receptor (Homo sapiens) (UniProt P35869). The test is described as follows: ATG_Ahr_CIS: Attagene CIS-FACTORIAL HepG2 Assay for human Aryl Hydrocarbon Receptor (Ahr) (AID 2282930). Conditions: HepG2 AhR cis-factorial reporter transcription; actives raise or lower the signal. Put shortly:
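Read-out: reporter mRNA quantified by RT-PCR with fluorescent primer extension and capillary electrophoresis. Human HepG2 liver cells carried transfected cis-promoter reporter units and were exposed to chemical for 24 h; gain or loss fitted relative to DMSO.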

Test [6] in a line: ATG_AP_1_CIS: Attagene CIS-FACTORIAL HepG2 Assay for human Activator Protein 1 (AP-1) (AID 2282931). Conditions: HepG2 Attagene cis-factorial AP-1 reporter mRNA; actives raise or lower the signal. In outline:
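Multiplexed HepG2 reporter assay, 24 h dosing. mRNA induction detected by RT-PCR plus capillary electrophoresis. Activity fitted in both directions against DMSO.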

Test [7] in a line: ATG_AP_2_CIS: Attagene CIS-FACTORIAL HepG2 Assay for human Activator Protein 2 (AP-2) (AID 2282932). The settings on record: HepG2 AP-2 cis-reporter, Attagene transcription factor profiling; actives raise or lower the signal. In outline:
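Read-out: fluorescent reporter mRNA via RT-PCR and capillary electrophoresis, 24 h post-dose in transiently transfected HepG2. Endogenous factors drive cis-promoter reporters; gain or loss of signal fitted bidirectionally against DMSO.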

A short description of test [8]: ATG_BRE_CIS: Attagene CIS-FACTORIAL HepG2 Assay for human Bone Morphogenetic Protein (BMP) Response Element (BRE) (AID 2282933). The settings on record: HepG2 BMP response element reporter, Attagene transcription factor profiling; actives raise or lower the signal. Put shortly: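 Transient MRTU transfection of human HepG2 liver cells; 24 h compound treatment; total RNA isolated, reverse-transcribed, PCR-amplified, 6-FAM labelled, HpaI-cut, capillary electrophoresis. DMSO = negative control/baseline, bidirectional fit.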

The target of test [9] is Retinoic acid receptor alpha (Homo sapiens) (UniProt P10276). The experiment in a line: ATG_DR5_RAR_CIS: Attagene CIS-FACTORIAL HepG2 Assay for human Retinoic Acid Receptor Alpha (RARE), DR5 submotif (AID 2282934). Conditions: HepG2 Attagene cis-factorial RARE DR5 reporter, mRNA; actives raise or lower the signal. Put shortly: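 Read-out: DR5-driven reporter transcript measured by RT-PCR, 6-FAM primer extension, HpaI digest and capillary electrophoresis. Human HepG2 liver cells carry transiently transfected cis-element reporter constructs; dosing lasts 24 h. Gain or loss of signal fitted against DMSO baseline.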
Retinoic acid receptor alpha (Homo sapiens), sequence (P10276 whole entry, looked up): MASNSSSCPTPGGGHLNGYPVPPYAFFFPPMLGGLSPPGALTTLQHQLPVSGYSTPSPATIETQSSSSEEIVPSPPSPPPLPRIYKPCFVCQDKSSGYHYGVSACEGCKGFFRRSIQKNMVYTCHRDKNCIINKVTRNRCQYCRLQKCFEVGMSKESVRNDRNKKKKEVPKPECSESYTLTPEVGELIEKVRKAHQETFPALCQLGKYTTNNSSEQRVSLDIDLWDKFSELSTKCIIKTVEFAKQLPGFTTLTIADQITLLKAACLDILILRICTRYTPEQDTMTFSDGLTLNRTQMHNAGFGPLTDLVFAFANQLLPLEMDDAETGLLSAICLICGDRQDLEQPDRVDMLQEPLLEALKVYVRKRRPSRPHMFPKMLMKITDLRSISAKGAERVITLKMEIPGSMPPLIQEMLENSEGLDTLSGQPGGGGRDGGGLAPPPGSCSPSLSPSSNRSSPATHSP

In test [10] the target is Transcription factor E2F1 (Homo sapiens) (UniProt Q01094). The test is described as follows: ATG_E2F_CIS: Attagene CIS-FACTORIAL HepG2 Assay for human E2F Transcription Factor 1 (AID 2282935). The settings on record: HepG2 Attagene cis-reporter, E2F reporter RNA transcripts; actives raise or lower the signal. In outline: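 Transient MRTU transfection of HepG2; 24 h compound exposure; RNA → oligo(dT) RT → PCR → FAM label → HpaI cut → CE fluorescence. Gain/loss of signal fit against DMSO.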
Transcription factor E2F1 (Homo sapiens), sequence (Q01094 whole entry, looked up): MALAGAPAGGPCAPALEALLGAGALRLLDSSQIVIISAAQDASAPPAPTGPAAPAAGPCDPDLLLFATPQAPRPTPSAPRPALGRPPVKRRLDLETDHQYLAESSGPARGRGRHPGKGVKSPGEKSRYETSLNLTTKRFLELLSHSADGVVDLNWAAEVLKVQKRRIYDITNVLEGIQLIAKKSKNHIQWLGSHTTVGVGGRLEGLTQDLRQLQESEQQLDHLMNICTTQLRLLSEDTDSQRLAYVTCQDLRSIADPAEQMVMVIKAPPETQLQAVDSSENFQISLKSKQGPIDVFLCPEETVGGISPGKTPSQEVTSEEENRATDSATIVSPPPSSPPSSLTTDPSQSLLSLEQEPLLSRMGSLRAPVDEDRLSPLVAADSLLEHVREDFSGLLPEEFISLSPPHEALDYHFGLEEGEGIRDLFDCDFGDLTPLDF

Aryl hydrocarbon receptor (Homo sapiens), sequence (P35869 whole entry, looked up): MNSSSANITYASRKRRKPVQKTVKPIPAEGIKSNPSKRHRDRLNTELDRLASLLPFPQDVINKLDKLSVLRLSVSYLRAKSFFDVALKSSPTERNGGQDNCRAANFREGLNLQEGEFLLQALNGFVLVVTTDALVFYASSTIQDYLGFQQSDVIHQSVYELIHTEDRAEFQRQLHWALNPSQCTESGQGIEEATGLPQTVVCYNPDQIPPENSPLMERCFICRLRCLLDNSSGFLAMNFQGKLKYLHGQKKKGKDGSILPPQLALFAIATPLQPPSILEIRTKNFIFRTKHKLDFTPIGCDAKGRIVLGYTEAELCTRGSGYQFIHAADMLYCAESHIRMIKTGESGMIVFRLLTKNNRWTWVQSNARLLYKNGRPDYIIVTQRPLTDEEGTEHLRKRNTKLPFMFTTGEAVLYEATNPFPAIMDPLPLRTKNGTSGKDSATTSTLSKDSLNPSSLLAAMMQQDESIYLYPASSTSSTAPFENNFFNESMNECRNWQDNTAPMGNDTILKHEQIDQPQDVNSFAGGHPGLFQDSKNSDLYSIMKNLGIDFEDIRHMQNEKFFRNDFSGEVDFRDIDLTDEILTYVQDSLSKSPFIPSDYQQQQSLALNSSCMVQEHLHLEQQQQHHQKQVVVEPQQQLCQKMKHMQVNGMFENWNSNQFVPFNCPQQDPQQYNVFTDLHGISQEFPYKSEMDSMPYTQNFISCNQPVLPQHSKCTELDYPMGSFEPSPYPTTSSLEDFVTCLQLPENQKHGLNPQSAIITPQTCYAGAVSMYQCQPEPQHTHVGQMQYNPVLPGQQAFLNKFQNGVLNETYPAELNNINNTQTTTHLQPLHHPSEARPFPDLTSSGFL

Regarding `O=C1CC2CC1C1CCCC21` (stereo not given), the outcome in [1], in test [2], in [3], in test [4], in test [5] and in test [6] was inactive. Besides, the result in test [7], in [8], in test [9] and in test [10] was inactive.

In the case of `CCCC(=O)OCc1ccccc1`, the call in test [1], in test [2], in test [3], in test [4], in test [5] and in test [6] was inactive. Moreover, the call in test [7], in test [8], in [9] and in test [10] was inactive.

In general, AC50 refers to the concentration at which the activity in the assay is half-maximal. For the molecule `OC1CCCCCCCCCCC1`, the call in test [1], in test [2], in test [5], in [6], in test [7] and in [8] was inactive. Also, the molecule was called inactive in test [9] and in test [10]. Moreover, the AC50 in test [3] is 75.4 µM (active); in [4], 40.5 µM (active).

Regarding `OCCCS`, the molecule was classed as inactive in test [1], in [2], in test [3], in [4], in test [5] and in [6]. Further, the molecule was classed as inactive in test [7], in [8], in [9] and in test [10].

Consider `CC/C=C\CCOC(=O)CCCCC`, for which the outcome in test [1], in test [2], in [3], in test [4], in test [5] and in [6] was inactive. The call in test [7], in [8], in [9] and in test [10] was inactive.

Regarding `C=CC(=O)OCC(Br)CBr` (stereo not given), the molecule was called inactive in test [1], in test [5], in test [6], in test [7], in test [8] and in test [9]. In test [10], the molecule was called inactive. In addition, the AC50 is 180 µM (active) in test [2], 100 µM (active) in [3] and 53.4 µM (active) in test [4].

On to `FC(F)(F)C(=NOCC1OCCO1)c1ccc(Cl)cc1`, for which the molecule was classed as inactive in test [1], in [2], in [3], in test [5], in test [6] and in [7]. For the same molecule, the molecule was called inactive in test [9] and in [10]. The values for the AC50 in test [4] and in test [8] were 38.1 µM (active) and 150 µM (active), respectively.

On to `CC(C)C(=O)C(C)C`, for which the AC50 was 36.9 µM (active) in test [1] and 66.5 µM (active) in test [6]. Also, the result in test [2], in [3], in test [4], in test [5], in [7] and in [8] was inactive. The result in test [9] and in [10] was inactive.

Turning to `Cc1ccc([N+](=O)[O-])cc1S(=O)(=O)O`, the result in test [1], in [2], in test [3], in test [4], in test [5] and in [6] was inactive. For the same molecule, the molecule was classed as inactive in test [8], in test [9] and in [10]. Also, the AC50 in test [7] is 163 µM (active).

Take `O=c1c2ccccc2nnn1CCl`: the molecule was called inactive in test [1], in test [2], in test [3], in test [4], in test [5] and in [6]. Further, the outcome in test [7], in test [8], in test [9] and in [10] was inactive.

With `O=C1CCC(=O)N1Cl`, the result in test [1], in test [2], in [3], in test [4], in test [5] and in [6] was inactive. The molecule was called inactive in test [7], in test [8], in [9] and in test [10].

With `O=c1[nH]c(=O)c2[nH]c(=O)[nH]c2[nH]1`, the call in test [1], in test [2], in test [3], in [4], in test [5] and in [6] was inactive. Further, the molecule was called inactive in [7], in [8], in test [9] and in [10].

As for `Nc1ccc(-c2ccc(F)cc2)cc1`, the molecule was classed as inactive in [1], in test [2], in [3], in test [4], in test [5] and in [6]. Also, the call in [7], in test [8], in test [9] and in test [10] was inactive.

Turning to `CCN(CCO)c1cccc(C)c1`, the molecule was called inactive in test [1], in [2], in test [3], in [4], in [6] and in test [7]. The molecule was classed as inactive in [8], in test [9] and in test [10]. In addition, the AC50 in test [5] was 55 µM (active).

Turning to `CCCCC(CC)COCC1CO1` (stereo not given), the call in [1], in [2], in test [3], in [4], in test [5] and in test [6] was inactive. For the same molecule, the molecule was called inactive in test [7], in test [8], in [9] and in [10].

Turning to `C=CC(=O)OCCOC1C2CCC1C1CC=CC12` (stereo not given), the result in test [1], in test [2], in test [3], in [4], in test [5] and in [6] was inactive. Besides, the molecule was called inactive in [7], in test [8], in [9] and in [10].

For the molecule `CC(C)c1ccc(C#N)cc1`, the outcome in [1], in test [2], in [3], in test [4], in test [5] and in test [6] was inactive. Also, the molecule was called inactive in [7], in test [8], in test [9] and in test [10].

As for `CC(=O)OC1C2(C)CCC(C2)C1(C)C` (stereo not given), the molecule was called inactive in test [1], in [2], in test [3], in test [4], in [5] and in test [6]. The result in test [7], in test [8], in test [9] and in test [10] was inactive.

`CC(=O)NS(=O)(=O)c1ccc(N)cc1`: the call in test [1], in [2], in test [3], in test [4], in test [5] and in test [6] was inactive. Also, the call in [7], in test [8], in test [9] and in test [10] was inactive.

Values taken from PubChem BioAssay (EPA / NIEHS).
